Out of some 5,500 compounds screened, about 2,000 (36%) were called active. Inconclusive results (about 18%) are left out. Rule as the data show it: active = normalized growth mostly below about 0.91 (no sharp cut-off); inconclusive = no clear call, values can overlap the other calls; inactive = mostly above about 0.92. This is one part of the list.
Test: chemical genetic growth profiling, strain panel (AID 1159580);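 also: tested at 20 µM; growth read once vehicle control cultures reached saturation at 30 °C; 1 = growth at the plate median or of vehicle wells; lower values mean less growth of the strain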
Details: growth OD
[1] = S. cerevisiae deletion strains, locus YDL101C, strain DUN1, active compounds read low
[2] = S. cerevisiae deletion strains, locus YHR030C, strain SLT2, active compounds read low
[3] = S. cerevisiae deletion strains, locus YJL095W, strain BCK1, active compounds read low
[4] = S. cerevisiae deletion strains, locus YOR061W, strain CKA2, active compounds read low

Measured: normalized growth

NCCC(O)C(=O)NC1CC(N)C(OC2OC(CN)C(O)C(O)C2N)C(OC2OC(CO)C(O)C2O)C1O (configuration not stated)
inactive: S. cerevisiae deletion strains, locus YAL013W, strain DEP1, active compounds read low 1.04 | S. cerevisiae deletion strains, locus YBR021W, strain FUR4, active compounds read low 0.976 | S. cerevisiae deletion strains, locus YBR229C, strain ROT2, active compounds read low 1 | S. cerevisiae deletion strains, locus YCL029C, strain bik1, active compounds read low 0.994 | S. cerevisiae deletion strains, locus YDL035C, strain GPR1, active compounds read low 0.993 | S. cerevisiae deletion strains, locus YDL074C, strain BRE1, active compounds read low 1.03 | [1] 1 | S. cerevisiae deletion strains, locus YDL134C, strain PPH21, active compounds read low 0.999 | S. cerevisiae deletion strains, locus YDL185W, strain tfp1, active compounds read low 0.979 | S. cerevisiae deletion strains, locus YDL192W, strain arf1, active compounds read low 1 | S. cerevisiae deletion strains, locus YDR101C, strain arx1, active compounds read low 1 | S. cerevisiae deletion strains, locus YDR150W, strain NUM1, active compounds read low 0.999 | S. cerevisiae deletion strains, locus YDR162C, strain NBP2, active compounds read low 1.01 | S. cerevisiae deletion strains, locus YDR318W, strain mcm21, active compounds read low 0.992 | S. cerevisiae deletion strains, locus YDR388W, active compounds read low 0.998 | S. cerevisiae deletion strains, locus YDR502C, strain sam2, active compounds read low 1 | S. cerevisiae deletion strains, locus YEL061C, strain CIN8, active compounds read low 1 | S. cerevisiae deletion strains, locus YER110C, active compounds read low 0.988 | S. cerevisiae deletion strains, locus YER155C, strain BEM2, active compounds read low 0.993 | S. cerevisiae deletion strains, locus YER167W, strain BCK2, active compounds read low 0.978 | S. cerevisiae deletion strains, locus YGL078C, strain dbp3, active compounds read low 0.999 | S. cerevisiae deletion strains, locus YGL086W, strain mad1, active compounds read low 0.989 | S. cerevisiae deletion strains, locus YGL248W, strain PDE1, active compounds read low 0.994 | S. cerevisiae deletion strains, locus YGR078C, strain PAC10, active compounds read low 1.01 | S. cerevisiae deletion strains, locus YGR135W, strain pre9, active compounds read low 1.02 | S. cerevisiae deletion strains, locus YGR229C, strain SMI1, active compounds read low 1.02 | S. cerevisiae deletion strains, locus YGR252W, strain gcn5, active compounds read low 0.994 | [2] 0.983 | S. cerevisiae deletion strains, locus YHR079C, strain IRE1 (second series), active compounds read low 0.99 | S. cerevisiae deletion strains, locus YHR094C, strain hxt1, active compounds read low 0.989 | S. cerevisiae deletion strains, locus YHR129C, strain ARP1, active compounds read low 0.992 | S. cerevisiae deletion strains, locus YHR200W, strain rpn10, active compounds read low 0.994 | S. cerevisiae deletion strains, locus YIL066C, strain RNR3, active compounds read low 0.999 | S. cerevisiae deletion strains, locus YIL073C, strain SPO22, active compounds read low 0.9 | S. cerevisiae deletion strains, locus YIL125W, strain kgd1, active compounds read low 0.995 | S. cerevisiae deletion strains, locus YIR030C, strain dcg1, active compounds read low 0.993 | [3] 1.06 | S. cerevisiae deletion strains, locus YJL134W, strain LCB3, active compounds read low 0.989 | S. cerevisiae deletion strains, locus YJL168C, strain set2, active compounds read low 0.991 | S. cerevisiae deletion strains, locus YJL187C, strain SWE1 (second series), active compounds read low 0.994 | S. cerevisiae deletion strains, locus YJR043C, strain POL32, active compounds read low 1.04 | S. cerevisiae deletion strains, locus YJR075W, strain HOC1, active compounds read low 1.02 | S. cerevisiae deletion strains, locus YKL009W, strain mrt4, active compounds read low 0.978 | S. cerevisiae deletion strains, locus YKL068W, active compounds read low 0.987 | S. cerevisiae deletion strains, locus YKL085W, strain MDH1 (second series), active compounds read low 0.972 | S. cerevisiae deletion strains, locus YKL085W, strain MDH1, active compounds read low 0.972 | S. cerevisiae deletion strains, locus YKL190W, strain CNB1, active compounds read low 0.99 | S. cerevisiae deletion strains, locus YKR001C, strain vps1, active compounds read low 1 | S. cerevisiae deletion strains, locus YLR039C, strain RIC1, active compounds read low 1.02 | S. cerevisiae deletion strains, locus YLR058C, strain SHM2, active compounds read low 0.986 | S. cerevisiae deletion strains, locus YLR102C, strain apc9, active compounds read low 0.989 | S. cerevisiae deletion strains, locus YLR262C, strain YPT6, active compounds read low 0.985 | S. cerevisiae deletion strains, locus YLR268W, strain sec22, active compounds read low 1.02 | S. cerevisiae deletion strains, locus YLR330W, strain CHS5, active compounds read low 0.981 | S. cerevisiae deletion strains, locus YLR342W, strain FKS1 (second series), active compounds read low 0.968 | S. cerevisiae deletion strains, locus YLR371W, strain rom2, active compounds read low 0.978 | S. cerevisiae deletion strains, locus YLR418C, strain cdc73, active compounds read low 1.02 | S. cerevisiae deletion strains, locus YML016C, strain PPZ1, active compounds read low 0.991 | S. cerevisiae deletion strains, locus YML032C, strain rad52, active compounds read low 0.998 | S. cerevisiae deletion strains, locus YML124C, strain tub3, active compounds read low 1 | S. cerevisiae deletion strains, locus YMR078C, strain ctf18, active compounds read low 0.997 | S. cerevisiae deletion strains, locus YMR223W, strain ubp8, active compounds read low 0.995 | S. cerevisiae deletion strains, locus YMR263W, strain SAP30, active compounds read low 1.01 | S. cerevisiae deletion strains, locus YMR307W, strain GAS1, active compounds read low 0.99 | S. cerevisiae deletion strains, locus YNL067W, strain RPL9B, active compounds read low 1.03 | S. cerevisiae deletion strains, locus YNL128W, strain TEP1, active compounds read low 1.02 | S. cerevisiae deletion strains, locus YNL153C, strain GIM3, active compounds read low 1.01 | S. cerevisiae deletion strains, locus YNL233W, strain BNI4, active compounds read low 1 | S. cerevisiae deletion strains, locus YNL250W, strain rad50, active compounds read low 0.991 | S. cerevisiae deletion strains, locus YNL271C, strain bni1, active compounds read low 0.983 | S. cerevisiae deletion strains, locus YNL298W, strain CLA4, active compounds read low 1.01 | S. cerevisiae deletion strains, locus YNL307C, strain MCK1, active compounds read low 0.997 | S. cerevisiae deletion strains, locus YNL322C, strain KRE1, active compounds read low 0.997 | S. cerevisiae deletion strains, locus YNR052C, strain pop2, active compounds read low 0.994 | S. cerevisiae deletion strains, locus YOL006C, strain TOP1, active compounds read low 1.05 | S. cerevisiae deletion strains, locus YOL012C, strain htz1 0.88 | S. cerevisiae deletion strains, locus YOL147C, strain pex11, active compounds read low 0.994 | [4] 0.999 | S. cerevisiae deletion strains, locus YOR069W, strain VPS5, active compounds read low 1.01 | S. cerevisiae deletion strains, locus YOR136W, strain idh2, active compounds read low 0.993 | S. cerevisiae deletion strains, locus YOR144C, strain elg1, active compounds read low 0.995 | S. cerevisiae deletion strains, locus YOR184W, strain ser1, active compounds read low 0.982 | S. cerevisiae deletion strains, locus YOR316C, strain cot1, active compounds read low 0.987 | S. cerevisiae deletion strains, locus YPL055C, strain LGE1, active compounds read low 1.04 | S. cerevisiae deletion strains, locus YPL241C, strain CIN2, active compounds read low 1.01 | S. cerevisiae deletion strains, locus YPR119W, strain clb2, active compounds read low 0.993 | S. cerevisiae deletion strains, locus YPR141C, strain kar3, active compounds read low 0.992 | S. cerevisiae deletion strains, locus YPR163C, strain tif3, active compounds read low 1 | S. cerevisiae deletion strains, locus YPR167C, strain met16, active compounds read low 0.994 | S. cerevisiae deletion strains, strain wtn01, active compounds read low 0.993 | S. cerevisiae strains, strain wild type, active compounds read low 0.992

CCCN(CCC)C(=S)NC(=O)c1cccc([N+](=O)[O-])c1
inactive: S. cerevisiae deletion strains, locus YAR019C, strain CDC15, active compounds read low 0.973 | S. cerevisiae deletion strains, locus YBL105C, strain PKC1, active compounds read low 0.956 | S. cerevisiae deletion strains, locus YBR135W, strain CKS1, active compounds read low 0.977 | S. cerevisiae deletion strains, locus YBR136W, strain MEC1, active compounds read low 0.966 | S. cerevisiae deletion strains, locus YBR160W, strain CDC28, active compounds read low 0.965 | S. cerevisiae deletion strains, locus YDL017W, strain CDC7, active compounds read low 0.969 | S. cerevisiae deletion strains, locus YDL028C, strain MPS1, active compounds read low 0.976 | [1] 0.968 | S. cerevisiae deletion strains, locus YDL108W, strain KIN28, active compounds read low 0.965 | S. cerevisiae deletion strains, locus YDL132W, strain cdc53, active compounds read low 0.973 | S. cerevisiae deletion strains, locus YDL214C, strain PRR2, active compounds read low 0.967 | S. cerevisiae deletion strains, locus YDR052C, strain DBF4, active compounds read low 0.978 | S. cerevisiae deletion strains, locus YDR054C, strain cdc34, active compounds read low 0.96 | S. cerevisiae deletion strains, locus YDR226W, strain ADK1, active compounds read low 0.968 | S. cerevisiae deletion strains, locus YDR477W, strain SNF1, active compounds read low 0.958 | S. cerevisiae deletion strains, locus YER123W, strain YCK3, active compounds read low 0.907 | S. cerevisiae deletion strains, locus YER133W, strain GLC7, active compounds read low 0.965 | S. cerevisiae deletion strains, locus YFL009W, strain cdc4, active compounds read low 0.961 | S. cerevisiae deletion strains, locus YFL029C, strain CAK1, active compounds read low 0.962 | S. cerevisiae deletion strains, locus YFR003C, strain YPI1, active compounds read low 0.977 | S. cerevisiae deletion strains, locus YFR019W, strain FAB1, active compounds read low 0.958 | S. cerevisiae deletion strains, locus YFR028C, strain CDC14, active compounds read low 0.963 | S. cerevisiae deletion strains, locus YGR040W, strain KSS1, active compounds read low 0.924 | S. cerevisiae deletion strains, locus YGR052W, strain FMP48, active compounds read low 1.02 | S. cerevisiae deletion strains, locus YGR092W, strain DBF2, active compounds read low 0.915 | [2] 0.94 | S. cerevisiae deletion strains, locus YHR079C, strain IRE1, active compounds read low 0.978 | S. cerevisiae deletion strains, locus YHR082C, strain KSP1, active compounds read low 1.02 | S. cerevisiae deletion strains, locus YHR205W, strain SCH9, active compounds read low 0.976 | S. cerevisiae deletion strains, locus YIL147C, strain SLN1, active compounds read low 0.97 | [3] 0.982 | S. cerevisiae deletion strains, locus YJL128C, strain PBS2, active compounds read low 0.952 | S. cerevisiae deletion strains, locus YJL157C, strain FAR1, active compounds read low 0.928 | S. cerevisiae deletion strains, locus YJR016C, strain ILV3, active compounds read low 0.968 | S. cerevisiae deletion strains, locus YJR066W, strain TOR1 (second series), active compounds read low 0.898 | S. cerevisiae deletion strains, locus YJR066W, strain TOR1, active compounds read low 0.992 | S. cerevisiae deletion strains, locus YKL048C, strain ELM1, active compounds read low 0.954 | S. cerevisiae deletion strains, locus YKL067W, strain YNK1, active compounds read low 0.96 | S. cerevisiae deletion strains, locus YKL101W, strain HSL1, active compounds read low 0.958 | S. cerevisiae deletion strains, locus YKL193C, strain SDS22, active compounds read low 0.968 | S. cerevisiae deletion strains, locus YKL203C, strain TOR2, active compounds read low 0.995 | S. cerevisiae deletion strains, locus YLR113W, strain HOG1, active compounds read low 0.932 | S. cerevisiae deletion strains, locus YLR133W, strain CKI1, active compounds read low 0.946 | S. cerevisiae deletion strains, locus YLR403W, strain SFP1, active compounds read low 0.907 | S. cerevisiae deletion strains, locus YML070W, strain DAK1, active compounds read low 0.942 | S. cerevisiae deletion strains, locus YMR001C, strain CDC5, active compounds read low 0.973 | S. cerevisiae deletion strains, locus YMR205C, strain PFK2 (second series), active compounds read low 0.956 | S. cerevisiae deletion strains, locus YMR277W, strain FCP1, active compounds read low 0.973 | S. cerevisiae deletion strains, locus YNL006W, strain LST8, active compounds read low 0.977 | S. cerevisiae deletion strains, locus YNL020C, strain ARK1, active compounds read low 0.946 | S. cerevisiae deletion strains, locus YNL161W, strain CBK1, active compounds read low 0.959 | S. cerevisiae deletion strains, locus YNL183C, strain NPR1, active compounds read low 0.977 | S. cerevisiae deletion strains, locus YNL207W, strain RIO2, active compounds read low 0.971 | S. cerevisiae deletion strains, locus YNL222W, strain SSU72, active compounds read low 0.965 | S. cerevisiae deletion strains, locus YNL307C, strain MCK1 (second series), active compounds read low 0.94 | S. cerevisiae deletion strains, locus YOL078W, strain AVO1, active compounds read low 0.965 | S. cerevisiae deletion strains, locus YOL136C, strain PFK27, active compounds read low 0.929 | [4] 0.943 | S. cerevisiae deletion strains, locus YOR119C, strain RIO1, active compounds read low 0.996 | S. cerevisiae deletion strains, locus YOR231W, strain MKK1, active compounds read low 0.939 | S. cerevisiae deletion strains, locus YOR329C, strain SCD5, active compounds read low 0.963 | S. cerevisiae deletion strains, locus YPL031C, strain PHO85, active compounds read low 0.955 | S. cerevisiae deletion strains, locus YPL153C, strain RAD53, active compounds read low 0.925 | S. cerevisiae deletion strains, locus YPL204W, strain HRR25, active compounds read low 0.915 | S. cerevisiae deletion strains, locus YPL209C, strain IPL1, active compounds read low 0.961 | S. cerevisiae deletion strains, locus YPL256C, strain CLN2, active compounds read low 0.941 | S. cerevisiae deletion strains, locus YPR025C, strain CCL1, active compounds read low 0.973 | S. cerevisiae deletion strains, locus YPR106W, strain ISR1, active compounds read low 0.961 | S. cerevisiae deletion strains, locus YPR111W, strain DBF20, active compounds read low 0.964 | S. cerevisiae deletion strains, strain NNK1, active compounds read low 0.974 | S. cerevisiae deletion strains, strain TSCII, active compounds read low 0.962

— PubChem BioAssay AID1159580 (chemical genetic matrix, 2015)
